The values below come from article PMC10812921, “Transcriptional Coactivator BOB1 (OBF1, OCA-B) Modulates the Specificity of DNA Recognition by the POU-Domain Factors OCT1 and OCT2 in a Monomeric Configuration”.

Chain of POU1 (OCT1 POU domain) (P14859 260-458): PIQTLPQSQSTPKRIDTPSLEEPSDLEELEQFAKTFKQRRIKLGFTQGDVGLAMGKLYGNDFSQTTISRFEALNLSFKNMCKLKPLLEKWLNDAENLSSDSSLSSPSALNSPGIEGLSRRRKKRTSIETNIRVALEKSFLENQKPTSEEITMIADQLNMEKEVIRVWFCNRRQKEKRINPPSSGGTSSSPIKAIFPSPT

The first test deals with POU1 (OCT1 POU domain) (human, UniProt P14859 260-458). The experiment in a line: EMSA-SELEX-seq; no BOB1; 20 mM Tris-HCl pH 7.6, 140 mM NaCl, 10% glycerol, 0.5 mM EDTA, 0.05% Triton X-100, 0.1 mg/mL BSA, 0.1 mg/mL poly(dI-dC), 5 mM DTT, room temperature, 20 min; high values mean tight binding. Particulars: protein: recombinant; dsDNA, one strand shown. An outline of the steps:
(§1)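 After expression in E. coli BL21, tagged POU-domain proteins were purified under denaturing conditions and then renatured. Each binding reaction held 30 ng protein and 300 ng of a PCR-amplified double-stranded random 35-nt library in 20 μL Tris–HCl pH 7.6 binding buffer, with or without 28 ng coactivator protein, for 20 min at RT. Bands holding complexes were cut from native 6% PAGE, eluted and PCR-amplified across four rounds, and the output was Illumina-sequenced. The value given for binding preference is the share, in percent, of sequenced 8-mers fitting a motif pattern.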
A general note: In EMSA bound probe runs differently from free probe, usually more slowly.
Turning to AAACAAAA, the binding signal was 0.156 % of ANNNNAAN 8-mers.

With AACGGAAA, the binding signal is 0.0561 % of ANNNNAAN 8-mers.

As for ACGCTAAA, the binding signal was 0.0305 % of ANNNNAAN 8-mers.

AACGTAAT: the binding signal is 0.077 % of ANNNNAAN 8-mers.

As for ATGACAAT, the binding signal was 0.0576 % of ANNNNAAN 8-mers.

For ACGGCAAG, the binding signal is 0.0206 % of ANNNNAAN 8-mers.

AAGCGAAT: the binding signal was 0.0538 % of ANNNNAAN 8-mers.

Turning to AGCACAAG, the binding signal is 0.0168 % of ANNNNAAN 8-mers.

ACAAAAAT: the binding signal is 0.0938 % of ANNNNAAN 8-mers.

On to ACATGAAA, for which the binding signal is 0.0671 % of ANNNNAAN 8-mers.

With ATTCCAAC, the binding signal is 0.0339 % of ANNNNAAN 8-mers.

As to AGCGGAAA, the binding signal is 0.0378 % of ANNNNAAN 8-mers.

Consider ACGGGAAA, for which the binding signal was 0.0492 % of ANNNNAAN 8-mers.

In the case of AGGTCAAA, the binding signal was 0.0587 % of ANNNNAAN 8-mers.

Turning to ACCCTAAG, the binding signal was 0.0118 % of ANNNNAAN 8-mers.

Regarding AAGTTAAA, the binding signal was 0.0858 % of ANNNNAAN 8-mers.

As for ATTACAAT, the binding signal was 0.195 % of ANNNNAAN 8-mers.

Consider ACCAAAAA, for which the binding signal is 0.0336 % of ANNNNAAN 8-mers.

As for AGTAGAAA, the binding signal was 0.0511 % of ANNNNAAN 8-mers.

As for AACATAAT, the binding signal was 0.134 % of ANNNNAAN 8-mers.

As for AGTGTAAG, the binding signal is 0.032 % of ANNNNAAN 8-mers.

ACCCGAAA: the binding signal was 0.0172 % of ANNNNAAN 8-mers.

Take ACACGAAT: the binding signal was 0.0347 % of ANNNNAAN 8-mers.

Consider AGCGGAAC, for which the binding signal was 0.0183 % of ANNNNAAN 8-mers.

For the sequence AATAGAAC, the binding signal is 0.0381 % of ANNNNAAN 8-mers.

Turning to AGTAAAAC, the binding signal was 0.0427 % of ANNNNAAN 8-mers.

AGCTCAAA: the binding signal is 0.0252 % of ANNNNAAN 8-mers.

For AAAGGAAC, the binding signal is 0.0435 % of ANNNNAAN 8-mers.

On to AGGGTAAA, for which the binding signal was 0.0706 % of ANNNNAAN 8-mers.

Take AAGGAAAA: the binding signal is 0.113 % of ANNNNAAN 8-mers.

As to ATAGGAAC, the binding signal is 0.0339 % of ANNNNAAN 8-mers.

On to ACGCGAAG, for which the binding signal was 0.0172 % of ANNNNAAN 8-mers.

As for AAGGCAAT, the binding signal was 0.0519 % of ANNNNAAN 8-mers.

Regarding ACGTTAAG, the binding signal was 0.037 % of ANNNNAAN 8-mers.

For AAAATAAC, the binding signal is 0.0782 % of ANNNNAAN 8-mers.

As for ACTTGAAT, the binding signal was 0.0828 % of ANNNNAAN 8-mers.

For the sequence ACTCAAAA, the binding signal was 0.0427 % of ANNNNAAN 8-mers.

For the sequence ACCTGAAT, the binding signal is 0.0583 % of ANNNNAAN 8-mers.

For the sequence ACCCTAAT, the binding signal is 0.037 % of ANNNNAAN 8-mers.

The target of a further test is T1, POU2 (OCT2 POU domain) (human, UniProt P09086 175-386).
T1 sequence: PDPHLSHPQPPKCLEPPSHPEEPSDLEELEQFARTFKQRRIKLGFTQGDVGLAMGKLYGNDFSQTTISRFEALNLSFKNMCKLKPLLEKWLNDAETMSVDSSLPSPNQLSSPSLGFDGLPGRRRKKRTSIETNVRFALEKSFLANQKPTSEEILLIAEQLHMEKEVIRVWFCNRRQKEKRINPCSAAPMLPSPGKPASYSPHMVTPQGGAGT
The test is described as above. The settings on record: protein: recombinant; dsDNA, one strand shown. The method, boiled down:
as §1
As to AAACAAAA, the binding signal was 0.115 % of ANNNNAAN 8-mers.

Take AACGGAAA: the binding signal was 0.0552 % of ANNNNAAN 8-mers.

As for ACGCTAAA, the binding signal is 0.0391 % of ANNNNAAN 8-mers.

Take AACGTAAT: the binding signal was 0.0823 % of ANNNNAAN 8-mers.

Take ATGACAAT: the binding signal was 0.0737 % of ANNNNAAN 8-mers.

As to ACGGCAAG, the binding signal was 0.027 % of ANNNNAAN 8-mers.

AAGCGAAT: the binding signal was 0.0541 % of ANNNNAAN 8-mers.

Turning to AGCACAAG, the binding signal is 0.0196 % of ANNNNAAN 8-mers.

For ACAAAAAT, the binding signal is 0.0667 % of ANNNNAAN 8-mers.

Take ACATGAAA: the binding signal was 0.0708 % of ANNNNAAN 8-mers.

ATTCCAAC: the binding signal is 0.0432 % of ANNNNAAN 8-mers.

Regarding AGCGGAAA, the binding signal is 0.0472 % of ANNNNAAN 8-mers.

Take ACGGGAAA: the binding signal is 0.0564 % of ANNNNAAN 8-mers.

Regarding AGGTCAAA, the binding signal is 0.0403 % of ANNNNAAN 8-mers.

On to ACCCTAAG, for which the binding signal was 0.0178 % of ANNNNAAN 8-mers.

In the case of AAGTTAAA, the binding signal is 0.0857 % of ANNNNAAN 8-mers.

Consider ATTACAAT, for which the binding signal was 0.26 % of ANNNNAAN 8-mers.

With ACCAAAAA, the binding signal was 0.0328 % of ANNNNAAN 8-mers.

Take AGTAGAAA: the binding signal is 0.0708 % of ANNNNAAN 8-mers.

Regarding AACATAAT, the binding signal was 0.174 % of ANNNNAAN 8-mers.

With AGTGTAAG, the binding signal was 0.0443 % of ANNNNAAN 8-mers.

As to ACCCGAAA, the binding signal is 0.019 % of ANNNNAAN 8-mers.

As for ACACGAAT, the binding signal is 0.0575 % of ANNNNAAN 8-mers.

For the sequence AGCGGAAC, the binding signal is 0.0224 % of ANNNNAAN 8-mers.

As to AATAGAAC, the binding signal is 0.0541 % of ANNNNAAN 8-mers.

AGTAAAAC: the binding signal is 0.0391 % of ANNNNAAN 8-mers.

Turning to AGCTCAAA, the binding signal was 0.0213 % of ANNNNAAN 8-mers.

For AAAGGAAC, the binding signal was 0.0443 % of ANNNNAAN 8-mers.

As to AGGGTAAA, the binding signal was 0.0857 % of ANNNNAAN 8-mers.

For the sequence AAGGAAAA, the binding signal was 0.0955 % of ANNNNAAN 8-mers.

On to ATAGGAAC, for which the binding signal is 0.0449 % of ANNNNAAN 8-mers.

With ACGCGAAG, the binding signal is 0.0121 % of ANNNNAAN 8-mers.

On to AAGGCAAT, for which the binding signal is 0.0489 % of ANNNNAAN 8-mers.

ACGTTAAG: the binding signal was 0.0414 % of ANNNNAAN 8-mers.

With AAAATAAC, the binding signal was 0.0696 % of ANNNNAAN 8-mers.

With ACTTGAAT, the binding signal was 0.0961 % of ANNNNAAN 8-mers.

For ACTCAAAA, the binding signal is 0.0339 % of ANNNNAAN 8-mers.

Take ACCTGAAT: the binding signal was 0.0656 % of ANNNNAAN 8-mers.

On to ACCCTAAT, for which the binding signal is 0.0518 % of ANNNNAAN 8-mers.
